# Data: PubChem BioAssay (Tox21)
# Unmarked numbers belong to inactive results. Results filed as inconclusive are left out. Entries that show only a call come without a potency. Calls of active or inactive are those of the source. Unless noted, the call rests on the fitted dose curve; in most records, active means well fitted curve in the direction sought with a large enough effect in the repeat runs; inconclusive means weak or mixed curves; inactive means no such curve, though single readings can be large; an effect the other way counts as inactive or inconclusive.
# Assays:
# [1] = qHTS assay to test for compound auto fluorescence at 460 nm (blue) in HEK293 cell free culture (AID 720681)
# Summary of the method: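 Blue fluorescence (Ex 405/Em 460 nm, triamterene-equivalent) was read immediately after pin transfer of compound or DMSO into medium (DMEM, 10% FBS) without cells.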
# [2] = qHTS assay to test for compound auto fluorescence at 535 nm (green) in HEK293 cell free culture (AID 720682)
# Summary of the method: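 Measurement is a direct plate read of green fluorescence (485 nm in, 535 nm out) after compound addition to serum-supplemented DMEM lacking cells, with fluorescein used to express intensities.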
# [3] = qHTS assay to test for compound auto fluorescence at 590 nm (red) in HEK293 cell free culture (AID 720683)
# Summary of the method: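 Red-channel autofluorescence of compounds in culture medium (DMEM, 10% FBS), no cells, measured at 540/590 nm. Rose Bengal sodium is the reference fluorophore for equivalence.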
# [4] = qHTS assay to test for compound auto fluorescence at 590 nm (red) in HepG2 cell free culture (AID 720684)
# Summary of the method: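 Plate contents were MEM with 10% FBS plus test compound or DMSO, no cells. Fluorescence was recorded with 540 nm excitation and 590 nm emission.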
# [5] = qHTS assay to test for compound auto fluorescence at 460 nm (blue) in HepG2 cell free culture (AID 720685)
# Summary of the method: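 Compound (23 nL) or DMSO pinned into cell-free MEM with 10% FBS; blue fluorescence read at 405/460 nm excitation/emission, expressed as auto-fluorescence equivalency to triamterene.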
# [6] = qHTS assay to test for compound auto fluorescence at 535 nm (green) in HepG2 cell free culture (AID 720686)
# [7] = qHTS assay to test for compound auto fluorescence at 460 nm (blue) in HepG2 cells (AID 720687)
# Summary of the method: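 Blue-channel autofluorescence (Ex/Em 405/460 nm, triamterene-equivalent) was measured after 1 hr compound exposure at 37 C, 5% CO2. Cells were HepG2, plated overnight at 37 C in MEM plus 10% FBS.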
# [8] = qHTS assay to identify small molecule antagonists of the glucocorticoid receptor (GR) signaling pathway - cell viability counter screen (AID 720693); further: nearly all actives have a fitted effect of over 55% in size
# [9] = qHTS assay for identifying genotoxic compounds that show differential cytotoxicity against isogenic chicken DT40 cell lines with known DNA damage response pathways - wild type cell line (AID 743012); further: nearly all actives have a fitted effect of over 60% in size
# Summary of the method: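 Cells (DT40 wild type, 300/well) are treated with DMSO-dissolved compounds after a ~0.5 h pre-incubation and kept 40 h at 37 C/5% CO2. Viability is then measured by CellTiter-Glo luminescence following 30 min at room temperature.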
# [10] = qHTS assay for identifying genotoxic compounds that show differential cytotoxicity against isogenic chicken DT40 cell lines with known DNA damage response pathways - Rev3 mutant cell line (AID 743014); further: nearly all actives have a fitted effect of over 55% in size; further: potency means the concentration at half of the fitted maximal effect
# [11] = qHTS assay to identify small molecule antagonists of the androgen receptor (AR) signaling pathway - cell viability counter screen (AID 743033; further: nearly all actives have a fitted effect of over 45% in size)
# [12] = qHTS assay to identify small molecule antagonists of the thyroid receptor (TR) signaling pathway - cell viability counter screen (AID 743064); further: nearly all actives have a fitted effect of over 50% in size
# Summary of the method: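 Compounds were tested on GH3.TRE-Luc cells in the presence of T3 at 1 nM final. Following 23.5 h at 37 °C, cell viability was quantified by CellTiter-Fluor.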
# [13] = molecular target: Glucocorticoid receptor (Homo sapiens) (UniProt P04150); experiment: qHTS assay to identify small molecule agonists of the glucocorticoid receptor (GR) signaling pathway (AID 720691; active means well fitted activation curve with a large enough effect in the signal ratio in the repeat runs, not every such curve was filed as active; the % refers to the signal ratio)
# Summary of the method: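 Agonist mode in a HeLa line carrying a GRE-controlled beta-lactamase reporter. Compounds act for 18 h at 37 C before a 2 h room-temperature FRET substrate step and fluorescence reading.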
# [14] = molecular target: Glucocorticoid receptor (Homo sapiens) (UniProt P04150); experiment: qHTS assay to identify small molecule antagonists of the glucocorticoid receptor (GR) signaling pathway (AID 720692; active means well fitted inhibition curve with a large enough effect in the signal ratio in the repeat runs, not every such curve was filed as active; the % refers to the signal ratio)
# Summary of the method: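 Cells plated, rested 4 h at 37 C/5% CO2; compounds in DMSO pin-transferred; dexamethasone added to 5 nM final; 18 h at 37 C; B/G FRET substrate added, 2 h room temperature; fluorescence measured.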
# [15] = qHTS assay for identifying genotoxic compounds that show differential cytotoxicity against isogenic chicken DT40 cell lines with known DNA damage response pathways - Rad54/Ku70 mutant cell line (AID 743015); further: nearly all actives have a fitted effect of over 60% in size
# [16] = qHTS assay to identify small molecule antagonists of the androgen receptor (AR) signaling pathway using the MDA cell line - cell viability counter screen (AID 743041; further: nearly all actives have a fitted effect of over 45% in size)
# Summary of the method: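 R1881-driven MDA-kb2 AR-luc cells, 3,000/well, were dosed with library compounds for 16 h; cell health came from CellTiter-Fluor fluorescence in the reporter wells.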
# [17] = molecular target: Androgen receptor (Homo sapiens) (UniProt P10275); experiment: qHTS assay to identify small molecule agonists of the androgen receptor (AR) signaling pathway using the MDA cell line (AID 743040; further: nearly all actives have a fitted effect of over 20% in size; further: potency means the concentration at half of the fitted maximal effect)
# Summary of the method: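 After a 5 h incubation at 37C and 0% CO2, MDA-kb2 reporter cells were dosed with compounds in DMSO and kept 16 h under the same conditions. Luciferase activity was then read as luminescence with ONE-Glo.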
# [18] = molecular target: Androgen receptor (Homo sapiens) (UniProt P10275); experiment: qHTS assay to identify small molecule antagonists of the androgen receptor (AR) signaling pathway using the MDA cell line (AID 743042; further: nearly all actives have a fitted effect of over 55% in size)
# Summary of the method: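 Antagonist mode: compounds plus R1881 agonist added to MDA-kb2 AR-luc cells, incubated 16 h at 37C. Luciferase reporter luminescence quantified, with multiplexed CellTiter-Fluor readout for cell viability.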
# [19] = molecular target: Androgen receptor (Homo sapiens) (UniProt P10275); experiment: qHTS assay to identify small molecule antagonists of the androgen receptor (AR) signaling pathway (AID 743035; active means well fitted inhibition curve with a large enough effect in the signal ratio in the repeat runs, not every such curve was filed as active; the % refers to the signal ratio)
# Summary of the method: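 Antagonism is scored as loss of R1881-driven beta-lactamase reporter expression in HEK293 cells carrying the reporter under a UAS element, after 16 h co-treatment at 37C and a 2 h room-temperature FRET substrate read.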
# Chain of Glucocorticoid receptor (Homo sapiens) (P04150 whole entry, looked up): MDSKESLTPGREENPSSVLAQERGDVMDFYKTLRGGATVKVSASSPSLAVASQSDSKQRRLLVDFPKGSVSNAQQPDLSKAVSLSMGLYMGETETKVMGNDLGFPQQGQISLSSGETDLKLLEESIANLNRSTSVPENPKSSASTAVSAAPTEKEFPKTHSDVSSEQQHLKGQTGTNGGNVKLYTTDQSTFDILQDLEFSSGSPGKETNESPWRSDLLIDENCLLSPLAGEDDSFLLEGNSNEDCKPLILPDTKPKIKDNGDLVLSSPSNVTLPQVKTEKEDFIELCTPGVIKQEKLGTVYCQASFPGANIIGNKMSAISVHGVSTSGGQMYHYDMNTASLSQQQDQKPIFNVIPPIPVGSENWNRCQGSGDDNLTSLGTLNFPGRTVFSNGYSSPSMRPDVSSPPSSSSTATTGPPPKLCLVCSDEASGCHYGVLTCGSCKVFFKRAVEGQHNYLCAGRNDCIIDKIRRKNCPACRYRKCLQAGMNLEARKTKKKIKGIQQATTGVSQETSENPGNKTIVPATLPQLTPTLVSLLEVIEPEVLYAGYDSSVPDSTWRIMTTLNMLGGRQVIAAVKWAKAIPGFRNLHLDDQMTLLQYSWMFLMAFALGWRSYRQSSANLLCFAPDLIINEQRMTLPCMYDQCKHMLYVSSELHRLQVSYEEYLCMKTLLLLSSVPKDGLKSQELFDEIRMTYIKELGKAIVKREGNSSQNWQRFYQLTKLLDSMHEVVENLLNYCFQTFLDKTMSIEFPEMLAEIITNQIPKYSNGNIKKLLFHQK
# Chain of Androgen receptor (Homo sapiens) (P10275 whole entry, looked up): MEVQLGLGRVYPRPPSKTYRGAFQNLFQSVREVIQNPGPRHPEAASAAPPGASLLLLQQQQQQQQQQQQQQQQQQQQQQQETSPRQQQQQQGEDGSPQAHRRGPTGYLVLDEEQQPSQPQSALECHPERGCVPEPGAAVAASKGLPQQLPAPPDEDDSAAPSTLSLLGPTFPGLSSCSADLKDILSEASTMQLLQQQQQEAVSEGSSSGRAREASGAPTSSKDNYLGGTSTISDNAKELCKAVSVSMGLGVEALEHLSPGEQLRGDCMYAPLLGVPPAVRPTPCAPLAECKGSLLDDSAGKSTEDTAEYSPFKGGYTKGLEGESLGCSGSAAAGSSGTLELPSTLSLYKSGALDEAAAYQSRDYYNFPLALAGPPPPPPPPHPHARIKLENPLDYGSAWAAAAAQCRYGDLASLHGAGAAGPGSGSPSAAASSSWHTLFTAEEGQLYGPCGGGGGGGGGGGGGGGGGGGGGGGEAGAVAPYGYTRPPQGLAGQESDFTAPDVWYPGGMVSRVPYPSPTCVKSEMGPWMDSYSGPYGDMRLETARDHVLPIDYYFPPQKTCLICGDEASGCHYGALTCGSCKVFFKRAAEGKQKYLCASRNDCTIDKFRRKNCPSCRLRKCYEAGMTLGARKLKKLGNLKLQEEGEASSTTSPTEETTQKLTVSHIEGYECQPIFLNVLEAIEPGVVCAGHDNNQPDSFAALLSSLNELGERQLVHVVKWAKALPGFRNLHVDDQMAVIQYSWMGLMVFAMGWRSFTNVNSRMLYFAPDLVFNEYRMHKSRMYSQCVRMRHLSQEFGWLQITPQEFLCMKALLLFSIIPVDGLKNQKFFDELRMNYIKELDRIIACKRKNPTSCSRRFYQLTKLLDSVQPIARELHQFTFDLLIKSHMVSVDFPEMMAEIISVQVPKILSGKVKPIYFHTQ
smiles,measurement,setting,value
O=C(c1ccccc1)C1(O)CCCCC1,outcome,[1],inactive
same,outcome,[2],inactive
same,outcome,[3],inactive
same,outcome,[4],inactive
same,outcome,[5],inactive
same,outcome,[6],inactive
same,outcome,[7],inactive
same,outcome,[8],inactive
same,Potency,[9],inactive
same,Potency,[10],inactive
same,outcome,[11],inactive
same,Potency,[12],inactive
CCN(C=O)CC,outcome,[1],inactive
same,outcome,[2],inactive
same,outcome,[3],inactive
same,outcome,[4],inactive
same,outcome,[6],inactive
same,outcome,[7],inactive
same,Potency,[13],inactive
same,Potency,[14],inactive
same,outcome,[8],inactive
same,Potency,[9],inactive
same,Potency,[10],inactive
same,Potency,[15],inactive
same,outcome,[11],inactive
same,Potency,[16],inactive
same,Potency,[12],inactive
CCCCCCCCCCCCSC,outcome,[1],inactive
same,outcome,[2],inactive
same,outcome,[4],inactive
same,outcome,[6],inactive
same,outcome,[7],inactive
same,Potency,[13],inactive
same,Potency,[14],inactive
same,outcome,[8],inactive
same,Potency,[9],inactive
same,Potency,[10],61.1 µM (active)
same,Potency,[15],inactive
same,outcome,[11],inactive
same,Potency,[16],inactive
same,Potency,[12],inactive
C=CCCCCCCCCC(=O)OCC,outcome,[1],inactive
same,outcome,[2],inactive
same,outcome,[3],inactive
same,outcome,[4],inactive
same,outcome,[6],inactive
same,outcome,[7],inactive
same,outcome,[8],inactive
same,Potency,[9],inactive
same,Potency,[15],inactive
same,outcome,[11],inactive
same,Potency,[16],inactive
Cc1ccc(C(=O)c2ccc(CC(=O)O)n2C)cc1,activity change,[2],-0.0078% [at 18.6 µM]
same,"fluorescence, % of Rose Bengal",[4],0.0726% [at 18.6 µM]
same,"fluorescence, % of fluorescein control",[6],-0.0798% [at 18.6 µM]
same,"fluorescence, % of fluorescent control",[7],-0.0013% [at 18.6 µM]
same,outcome,[8],inactive
same,Potency,[9],inactive
same,Potency,[10],inactive
same,Potency,[15],inactive
same,Potency,[17],inactive
same,Potency,[16],inactive
same,outcome,[18],inactive
same,Potency,[12],inactive
CNCCO,outcome,[1],inactive
same,outcome,[2],inactive
same,outcome,[3],inactive
same,outcome,[4],inactive
same,outcome,[5],inactive
same,outcome,[6],inactive
same,outcome,[7],inactive
same,outcome,[8],inactive
same,Potency,[9],inactive
same,Potency,[10],inactive
same,Potency,[15],inactive
same,outcome,[11],inactive
same,Potency,[16],inactive
same,Potency,[12],inactive
CCOc1ccc2nc(S(N)(=O)=O)sc2c1,outcome,[1],inactive
same,outcome,[2],inactive
same,outcome,[3],inactive
same,outcome,[4],inactive
same,outcome,[5],inactive
same,outcome,[6],inactive
same,outcome,[7],inactive
same,Potency,[14],inactive
same,outcome,[8],inactive
same,Potency,[9],inactive
same,Potency,[10],inactive
same,Potency,[15],inactive
same,outcome,[11],inactive
same,Potency,[16],inactive
same,Potency,[12],inactive
CCCCCCCCCCCCCCC(=O)O,outcome,[2],inactive
same,outcome,[3],inactive
same,outcome,[4],inactive
same,outcome,[5],inactive
same,outcome,[6],inactive
same,outcome,[7],inactive
same,outcome,[8],inactive
same,outcome,[11],inactive
same,Potency,[16],inactive
same,Potency,[12],inactive
CC(=O)N1C[C@H](O)C[C@H]1C(=O)O,outcome,[1],inactive
same,outcome,[2],inactive
same,outcome,[3],inactive
same,outcome,[4],inactive
same,outcome,[6],inactive
same,outcome,[7],inactive
same,Potency,[14],inactive
same,outcome,[8],inactive
same,Potency,[9],inactive
same,Potency,[15],inactive
same,outcome,[11],inactive
same,Potency,[19],inactive
same,Potency,[17],26.6 µM (active)
same,Potency,[16],inactive
same,outcome,[18],inactive
O=CN(CCO)CCO,outcome,[1],inactive
same,outcome,[2],inactive
same,outcome,[3],inactive
same,outcome,[4],inactive
same,outcome,[5],inactive
same,outcome,[6],inactive
same,outcome,[7],inactive
same,Potency,[13],inactive
same,outcome,[8],inactive
same,Potency,[9],inactive
same,Potency,[10],inactive
same,Potency,[15],inactive
same,outcome,[11],inactive
same,Potency,[16],inactive
same,Potency,[12],inactive
O=C1CCCCCCCCCCCCCCO1,outcome,[1],inactive
same,outcome,[2],inactive
same,outcome,[3],inactive
same,outcome,[4],inactive
same,outcome,[6],inactive
same,outcome,[7],inactive
same,Potency,[14],inactive
same,outcome,[8],inactive
same,Potency,[9],inactive
same,Potency,[15],inactive
same,outcome,[11],inactive
same,Potency,[16],inactive
same,Potency,[12],inactive
CN1C(C)(C)CC(O)CC1(C)C,outcome,[1],inactive
same,outcome,[2],inactive
same,outcome,[4],inactive
same,outcome,[5],inactive
same,outcome,[6],inactive
same,outcome,[7],inactive
same,outcome,[8],inactive
same,Potency,[9],inactive
same,Potency,[15],inactive
same,outcome,[11],inactive
same,Potency,[16],inactive
CC(C)(C)C(=O)Oc1ccc(S(=O)(=O)Nc2ccccc2C(=O)NCC(=O)O)cc1,outcome,[1],inactive
same,outcome,[2],inactive
same,outcome,[3],inactive
same,outcome,[4],inactive
same,outcome,[5],inactive
same,outcome,[6],inactive
same,outcome,[7],inactive
same,outcome,[8],inactive
same,Potency,[15],inactive
same,outcome,[11],inactive
same,Potency,[16],inactive
same,Potency,[12],inactive
